The full list was thinned out, with hits kept by preference.
PglD inh = PglD (C. jejuni) enzyme inhibition | inhibition, % at 12.5 µM | 360,000 tested, 0.098% active | purified PglD enzyme, DTNB colorimetric CoA detection | AID 602405; in the data active means inhibition above about 16%, passing the limit was not always enough
ALR H2O2 inh = human ALR oxidase inhibition via reduced H2O2; inhibition, % (no concentration beside the values); purified ALR, DTT oxidation, H2O2 HRP-luminol luminescence; P55789; 290,000 tested, 3.8% active; AID 485317;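 active means mean replicate inhibition above about 79%, with every replicate also reaching it, limit read from the data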
Target sequence (P55789 whole entry, looked up): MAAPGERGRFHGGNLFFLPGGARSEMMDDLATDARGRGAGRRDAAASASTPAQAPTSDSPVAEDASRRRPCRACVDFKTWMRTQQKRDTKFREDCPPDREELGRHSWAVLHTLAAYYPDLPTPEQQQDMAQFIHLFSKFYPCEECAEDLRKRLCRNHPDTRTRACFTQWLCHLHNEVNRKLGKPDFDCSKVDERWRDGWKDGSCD
ARNT TACC3 PPI = disruptors of human ARNT/TACC3 interaction | AlphaScreen His-ARNT PAS-B/GST-TACC3 binding, luminescence; TACC3 fragment carries E629A point mutation | inhibition, % at 9.99 µM | 390,000 tested, 0.66% active;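 active means mean inhibition of replicates at least 50% and at least half of replicates each reaching 50%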;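 further: 0% = complete ARNT plus TACC3 wells and 100% = ARNT alone without TACC3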
ERp5 block = blocks human ERp5 reductase activity on insulin; Q15084; ERp5 insulin aggregation, absorbance 650 nm, 90 min; inhibition, % at 9.99 µM; 350,000 tested, 0.05% active;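 active means mean replicate inhibition above about 25%, with every replicate also reaching it, limit read from the data, passing the limit was not always enough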
Target sequence (Q15084 whole entry, looked up): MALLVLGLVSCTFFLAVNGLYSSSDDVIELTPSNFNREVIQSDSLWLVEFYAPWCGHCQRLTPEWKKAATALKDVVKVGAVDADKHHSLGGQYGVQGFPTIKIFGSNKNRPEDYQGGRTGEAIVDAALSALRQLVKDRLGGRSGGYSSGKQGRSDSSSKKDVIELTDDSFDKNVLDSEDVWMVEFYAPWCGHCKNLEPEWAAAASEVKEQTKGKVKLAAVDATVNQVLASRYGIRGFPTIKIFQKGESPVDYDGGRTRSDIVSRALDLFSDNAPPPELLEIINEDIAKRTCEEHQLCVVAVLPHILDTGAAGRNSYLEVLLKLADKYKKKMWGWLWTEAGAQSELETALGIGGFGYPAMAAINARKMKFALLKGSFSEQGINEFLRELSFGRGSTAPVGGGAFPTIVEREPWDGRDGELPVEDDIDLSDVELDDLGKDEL
CendR NRP1 mod = modulators of CendR peptide binding to human neuropilin-1 | O14786 | FAM-RPARPAR peptide binding to NRP-1, fluorescence polarization | 360,000 tested, 0.85% active | AID 602438 | inhibition, % at 25 µM;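 active means inhibition or corrected inhibition above about 18%, plus a signal ratio from 0.5 to 1.5, limit read from the data, passing the limit was not always enough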
PDI turbidity = PDI (human) enzyme inhibition; inhibition, % at 10 µM; PDI insulin aggregation turbidity, A650, 90 min; P07237; 350,000 tested, 0.052% active;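 active means mean inhibition across replicates of 30% or more, whatever share of single replicates reach that level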
Active calls of the source: *; . = no result shown.

SMILES | PglD inh | ALR H2O2 inh | ARNT TACC3 PPI | ERp5 block | CendR NRP1 mod | PDI turbidity
COC(C(=O)N/N=C(\C)CC(=O)Nc1ccc(N(C)C)cc1)c1ccccc1 (stereo unspecified) | . | 98.9* | 5.7 | -4.3 | -1.1 | 0.5
O=C(Nc1nc(-c2ccccn2)cs1)c1ccc2c(c1)OCCO2 | 0.4 | -4.0 | 49.7* | 0.0 | -8.6 | 5.4
Cc1ncc(CO)c(/C=N/NC(=S)Nc2ccc(F)cc2)c1O | . | 67.7 | 53.8* | . | -19.1 | 10.2
O=C(C[C@@H]1C[C@H]2c3cc(NC(=O)C4CCC4)ccc3O[C@H]2[C@@H](CO)O1)NCc1ccc(Cl)cc1 | -1.8 | . | 0.2 | -2.2 | . | .
Cc1ccc(-c2ccc(CCC(=O)O)n2-c2ccc(C(=O)O)cc2)cc1 | 6.6 | 97.0* | -0.6 | -2.9 | -9.0 | -1.2
Cn1c(/C(C#N)=C/c2ccncc2)nc2ccccc21 | 3.4 | 3.1 | 13.3 | -3.1 | 8.6 | -1.7
CC(=O)N1CCN(C(=O)c2ccc(C)c(S(=O)(=O)N3CCCCC3)c2)CC1 | 1.2 | . | -7.6 | 0.7 | 1.8 | -2.2
CCNC(=O)[C@H]1[C@H](CO)[C@H]2Cn3c(ccc(/C=C/c4ccccc4)c3=O)[C@@H]1N2C(C)=O | 0.0 | . | -10.3 | 0.9 | . | .
CNC(=O)C[C@H]1CC[C@H]2[C@@H](COc3ccc(NC(=O)c4cnccn4)cc3C(=O)N2C)O1 | 0.1 | . | 2.0 | . | . | .
COc1cc(/C=C2/SC(=O)NC2=O)ccc1Oc1ccc([N+](=O)[O-])cc1[N+](=O)[O-] | . | 96.7* | 7.4 | 1.6 | -33.7 | -10.7
COC(=O)c1ccccc1NC(=O)CSc1nc(O)cc(=O)n1C1CCCC1 | -3.4 | 97.8* | -1.7 | . | -11.1 | 5.0
CCc1nc2c(OCc3ccc(C(=O)OC)cc3)cccn2c1N(C)C(=O)CC(C)C | -0.3 | . | . | -3.0 | 25.8* | 1.5
Cc1ccc(NC(=O)C(C)N2C(=O)C3C4CC(C(Br)C4Br)C3C2=O)cc1 (stereo unspecified) | 1.0 | -15.2 | -1.6 | . | 31.9* | -4.7
O=C(NCc1n[nH]c(=S)n1-c1cccc(Cl)c1)c1ccc(S(=O)(=O)N2CCCC2)cc1 | -1.6 | 93.7* | -7.6 | . | 8.5 | 11.4
O=C(Nc1nnc(-c2ccco2)o1)c1ccc(S(=O)(=O)N2CCCC2)cc1 | . | 6.4 | 44.5 | -0.9 | 0.7 | -13.5
C[C@@H]1CN([C@H](C)CO)C(=O)c2cc(Br)cnc2O[C@@H]1CN(C)CC1CCCC1 | -0.9 | . | -1.7 | 2.6 | . | .
CNc1nc(N)c(C(=O)C23CC4CC(CC(C4)C2)C3)s1 | . | 98.4* | . | -3.4 | 0.1 | 9.3
O=C(Nc1ccc(Cl)c(Cl)c1)N[C@@H]1CC[C@@H](CCn2cc(C3CC3)nn2)O[C@@H]1CO | -2.0 | . | 5.4 | 4.4 | . | .
C[C@@H]1CCCCO[C@H](CN(C)C(=O)Nc2ccc(F)cc2)[C@H](C)CN([C@@H](C)CO)C(=O)c2cc(NS(=O)(=O)c3ccccc3)ccc2O1 | -2.7 | . | -13.4 | 2.2 | . | .
COc1ccc(CNC(=O)C[C@@H]2C[C@@H]3c4cc(NC(=O)NC5CCCC5)ccc4O[C@@H]3[C@H](CO)O2)cc1 | -0.8 | . | -12.5 | -3.0 | . | .
Cc1nnc(SCC(=O)Nc2ccc(O)cc2)c2ccccc12 | 0.7 | 0.4 | 2.0 | 0.0 | -5.1 | -0.4
NC(=O)N/N=C\c1cc(Br)ccc1O | . | 5.3 | 11.5 | 1.8 | 4.5 | 1.0
Cc1noc(C)c1S(=O)(=O)Nc1ccc2c(c1)C(=O)N([C@H](C)CO)C[C@H](C)[C@H](CN(C)CC1CCCCC1)O2 | 0.3 | . | -5.8 | 0.3 | . | .
O=C(COC(=O)c1cc(-c2cccs2)nc2ccccc12)NCc1ccco1 | . | 8.4 | -5.9 | . | -11.5 | 15.3
COc1ccccc1NC(=O)N[C@@H]1CC[C@@H](CC(=O)NCc2ccc(Cl)c(Cl)c2)O[C@@H]1CO | -1.7 | . | 7.1 | -2.2 | . | .
SMILES | PglD inh | ALR H2O2 inh | ARNT TACC3 PPI | ERp5 block | CendR NRP1 mod | PDI turbidity
O=C(Nc1nnc(-c2ccccn2)o1)c1ccc(Br)cc1 | . | 8.4 | 23.6 | -1.5 | -7.0 | 0.7
COc1ccc2c3c([nH]c2c1)[C@H](CO)N(C(=O)CN(C)C)CC31CCN(C(=O)c2cccnc2)CC1 | . | . | . | 4.5 | . | .
Cc1occc1-c1nnc(SCC(=O)c2ccccc2)n1CC1CCCO1 (stereo unspecified) | -16.5 | 98.2* | . | . | -6.7 | 1.3
Clc1cccc(CSC2=NCCCN2)c1 | . | -1.4 | -7.2 | . | . | .
COCC(=O)Nc1ccc2c(c1)[C@H]1C[C@@H](CC(=O)NCc3ccncc3)O[C@H](CO)[C@H]1O2 | 5.9 | . | -5.9 | -35.7 | . | .
CCn1cc(C(=O)N2CCN(C(=O)c3ccco3)CC2)c2cc(OC)c(OC)cc2c1=O | 1.1 | -5.5 | 4.5 | . | 23.6* | 0.7
CCn1c(CSc2nc3ccccc3s2)nnc1SCC(=O)c1ccc(O)c(O)c1 | -6.9 | 98.0* | 7.2 | . | -45.8 | 18.5
Cc1ccc(-c2csc3nc4c5ccccc5c(NCCCN(C)C)nn4c(=O)c23)cc1 | -1.0 | -39.0 | 67.1* | 6.6 | -7.9 | 1.5
COc1ccccc1C(=O)Nc1ccc2c(c1)C(=O)N(C)[C@@H]1CC[C@@H](CC(=O)NCc3ccc(Cl)c(Cl)c3)O[C@@H]1CO2 | 0.3 | . | -5.2 | -4.1 | . | .
Cc1ccccc1NC(=O)c1ccc2c(c1)N(C)CCS2 | 6.0 | 97.6* | 1.4 | -0.1 | 11.1 | .
CCN(CCCNC(=O)CN1C(=O)COc2ccccc21)c1cccc(C)c1 | -1.2 | 99.4* | 2.0 | . | 3.3 | -6.6
CCC(=O)N[C@@H]1CC[C@H](CC(=O)NCC2CC2)O[C@H]1CO | . | . | . | 0.4 | . | .
O=C(Cc1ccncc1)Nc1ccc2c(c1)[C@H]1C[C@@H](CC(=O)N3CCc4ccccc4C3)O[C@H](CO)[C@H]1O2 | 3.3 | . | 8.2 | -7.9 | . | .
CN1C(=O)c2cc(NC(=O)C3CCCC3)ccc2OC[C@@H]2O[C@@H](CC(=O)Nc3ccccc3)CC[C@H]21 | -0.7 | . | 1.2 | -3.0 | . | .
CCN(CC)c1ccc(C2C(C(=O)OCCOC)=C(C)NC3=C2C(=O)CCC3)cc1 (stereo unspecified) | 1.4 | 98.7* | 3.8 | 5.1 | 4.7 | -21.1
COc1cccc(NC(=O)N2C[C@@H](O)COC[C@@H]3O[C@H](CC(=O)N(C)C)CC[C@H]32)c1 | -0.9 | . | -2.8 | -1.2 | . | .
Cc1ccccc1NNC(=O)C(=O)NNc1ccccc1C | . | 98.4* | -0.1 | 4.3 | 6.7 | 6.1
COc1ccc(/C=C2\C(=O)OCc3cc(OC)c(OC)cc32)cc1OC | 3.6 | 12.9 | 8.0 | . | 25.2* | -0.7
O=C1c2cc([N+](=O)[O-])cc3cc([N+](=O)[O-])cc(c23)C(=O)N1c1ccccn1 | 12.0 | -11.6 | 42.2 | -1.0 | 28.1* | -3.6
CC(=O)N1CC2(C1)[C@H](c1ccc(-c3cccc(F)c3)cc1)[C@H](CO)N2CC1CC1 | . | . | . | 1.8 | . | .
CCCNC(=O)C[C@H]1CC[C@@H]2[C@@H](COc3ccc(NC(=O)c4ccccc4)cc3C(=O)N2C)O1 | 1.9 | . | -3.1 | 63.7* | . | .
CCS(=O)(=O)NCC[C@H]1CC[C@@H](NC(=O)C2CCC2)[C@H](CO)O1 | 0.4 | . | -2.5 | -5.3 | . | .
CC(C)c1ccc(NC2CCCN(C(=O)c3ccc(N4CCOCC4)cc3)C2)cc1 (stereo unspecified) | 0.1 | 97.9* | 7.8 | 8.4 | 5.2 | -5.6
CC1(C)CC2CC(C)(CN2C(=O)COC(=O)c2cc(Cl)cc(Cl)c2N)C1 (stereo unspecified) | 1.0 | -17.9 | 14.2* | 1.1 | -0.9 | 0.8

Bioassay records from PubChem.
